# Experimental data: PubChem BioAssay (NCI)
# Values joined by “and” are separate entries in the source; they are usually repeats but may differ in a detail not shown here. Identical values can stand only once. About 83,000 compounds went through this panel and 20% of them were active in at least one assay; those are over-represented in the sample as a whole.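 Percent growth is the endpoint: 0 to 100 indicates growth inhibition (40 means 60% inhibition), 0 means no net growth, and negative values indicate cell death.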 Unmarked numbers belong to inactive results. Active and inactive are the calls of the source.
# Tested on: CAKI-1 renal
# Assay: NCI-60 one-dose screen, 48 h (100 = growth as untreated, 0 = no growth, -100 = all killed)
# Settings: 10 µM
# Description: Growth inhibition of the CAKI-1 human tumor cell line is measured as a screen for anti-cancer activity. Cells are grown in 96 well plates and exposed to the test compound for 48 hours. Compounds are tested at a single concentration, which is 10^-5 M for most compounds. The reported endpoint is percent growth (GI% or GIPRCNT), where numbers from 0 - 100% represent growth inhibition, and numbers from -100% - 0 represent cell death. For example, a value of 40 represents 60% growth inhibition. A value of 0 means no net growth occurred over the course of the experiment. A value of -40 indicates 40% of cells at the beginning of the experiment died by the end of the experiment. A value of -100 means all cells are dead at the end of the experiment.
# NCI-60 Human Tumor Cell Lines Screen was performed using the standard one-dose NCI protocol, which is described in more detail at https://dtp.cancer.gov/discovery_development/nci-60/default.htm.
# Compounds with GIPRCNT values below 10 were considered active. Activity score was based on GIPRCNT using the following formula: […]
# Score is 0 for GIPRCNT values of 100 or above, 50 for GIPRCNT values of 0, and 100 for GIPRCNT values of -100.
row,Structure (SMILES),growth
1,O=C(Nc1cccc(Br)c1)Oc1cccc2cccnc12,94.4%
2,COc1ccc(-c2cscc2N)cc1,70.9%

# Same assay, conditions: 10 µM unless noted
row,Structure (SMILES),growth
1,Cc1ccc(N=C=C(c2ccccc2)c2ccccc2)cc1,81.6%
2,Oc1c(Br)cc(Cl)cc1C(c1cc(Cl)cc(Br)c1O)C(Cl)(Cl)Cl,1.81% (active)
3,Cn1c2c(c3ccccc31)CCN1C[C@@H]3CCCC[C@H]3C[C@@H]21,18.9%
4,CN(C)CCOc1ccc2c(c1)C(=O)/C(=C\c1ncc([N+](=O)[O-])n1C)C2,-19.2% (active)
5,N#Cc1ccc([N+](=O)[O-])o1,104%
6,CNC(=O)N/N=C/c1ccc([N+](=O)[O-])o1,114%
7,COC(=O)[C@@]12OC[C@]34[C@H]([C@@H](O)[C@@H]1O)[C@@]1(C)[C@H](O)C(=O)C=C(C)[C@@H]1C[C@H]3OC(=O)C(OC(C)=O)[C@@H]24 (stereo not given in full),-35.9% (active)
8,COc1ccccc1OC(=O)Oc1ccccc1OC,97.9%
9,O=C1c2ccccc2C(=O)c2sc(Nc3ccc(Cl)cc3)nc21,75%
10,O=C(Nc1ccccc1)Oc1c(Cl)c(Cl)c(Cl)c(Cl)c1Cl,93.1% and 89.7%
11,CCCCCCC(C)c1ccccc1O (stereo not given) (tested in a mixture with another compound),90.1%
12,C/C=C1\SC(=S)NC1=O,99.3%
13,O=C(Oc1cccc2cccnc12)c1ccccc1,89.7%
14,C[n+]1c(/C=C/c2ccc([N+](=O)[O-])cc2)ccc2ccccc21,81.3%
15,CCCCCC(CCCCC)C(=O)O,119%
16,Cc1cc2nc(CS)[nH]c2cc1C,43.9%
17,CC(C)(C)CC(C)(C)c1ccc(OCCSC(=N)N)cc1,71.3%
18,N#CC1C(=O)SC2c3ccccc3C(=O)c3ccccc3C12 (stereo not given),88%

row,Structure (SMILES),growth
1,CC1=CC(O)C2CC1C2(C)C (stereo not given),94.4% and 85.8%
2,S=C(N/N=C/c1ccccn1)Nc1ccccn1,13.2%
3,Cc1ccc(NS(=O)(=O)c2ccc(C)cc2)cc1,90.9% and 96%
4,NC(N)=N/N=C/c1ccc([N+](=O)[O-])o1,106%
5,CC1SC(=S)N(c2ccc(Cl)cc2)C1=O (stereo not given),109% and 82.2%
6,CC(=O)Nc1cccc2cc(O)ccc12,129% and 93.5%
7,CN1c2ccccc2C(C)(C)C12C=Cc1cc(O)ccc1O2 (stereo not given),65.9%
8,O=C1c2ccccc2C(=O)c2sc(Nc3cccc(Cl)c3)nc21,70.4%
9,CNc1ccc2c(c1)c1ccccc1n2C,98.9%
10,CCOC(=O)c1c(C)[nH]c(CO)c1C,101%
11,COc1cc(/C=C/C(C)=O)ccc1O,93.4% and 115%
12,CN(C)C(=O)SC1=C(c2c(Cl)cccc2Cl)C(=O)c2ccccc21,-28.9% (active)
13,CCC1OC(OC)C=CC1=O (stereo not given),113%
14,O=C(/C=C\c1ccccc1)N1c2ccccc2CC1c1c[nH]c2ccccc12 (stereo not given),62.8%
15,CCN(CC)CC(C)(C)C(=O)/C=C/c1ccc(Cl)c(Cl)c1,-32.3% (active)
16,O=C(/C=C/c1cccc(Cl)c1)c1ccccc1,90.8% and 75.4%
17,Cc1ccnc(NC(c2ccccc2)c2ccc3cccnc3c2O)c1 (stereo not given),14.7%
18,N#CSCc1ccc(Cl)c(CSC#N)c1,22.5%

# Same assay, conditions: 100 µM
row,Structure (SMILES),growth
1,O=C(Nc1cccc(Br)c1)Oc1cccc2cccnc12,67.9%
2,COc1ccc(-c2cscc2N)cc1,29.2%
